These results are taken from PubChem BioAssay.

A short description of assay [1]: binders of probe aFSTL3 on microarray, primary screen, stem cell growth factor project, biochemical, small-molecule microarray, fluorescence 635/667 (AID 1064).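 Further: measures binding of the biotinylated anti-FSTL3 antibody to printed compounds.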 Conditions: higher = more signal.
The nature of assay [2]: binders from COS7 lysate, DM2A8 probe, primary screen, torsin A project, cell lysate, small-molecule microarray, fluorescence 635/667 (AID 1065). To be noted: higher = more signal, COS7 lysate expressing mutant human TOR1A.
Assay [3] is described as follows: binders of probe aFGF2 on microarray, primary screen, stem cell growth factor project, biochemical, small-molecule microarray, fluorescence 635/667 (AID 1067).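 Further: measures binding of biotinylated aFGF2 protein to printed compounds on slides; z-score merges feature fluorescence and signal-to-noise across triplicate slides.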 Conditions: higher = more signal.
The nature of assay [4]: binders of probe aFGF10 on microarray, primary screen, stem cell growth factor project, biochemical, small-molecule microarray, fluorescence 635/667 (AID 1071).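 Further: score merges 667 nm spot intensity and signal to noise from triplicate slides.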 Conditions: higher = more signal.
In assay [5] the target is Neurogenic locus notch homolog protein 2 (Homo sapiens) (UniProt Q04721). The experiment in a line: Notch2 binders on small-molecule microarrays, primary screen, biochemical, small-molecule microarray, 635 nm fluorescence, stem cell growth factors (AID 1073). Conditions: Notch2 binding, higher = more signal.
The target of assay [6] is Pro-neuregulin-1, membrane-bound isoform (Homo sapiens) (UniProt Q02297). Nature of the assay: NRG1 binders on small-molecule microarrays, primary screen, psychiatric disease protein project, biochemical, small-molecule microarray, fluorescence 635/667 (AID 1075).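 Further: score combines 667 nm spot fluorescence with signal to noise.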 Conditions: NRG1 binding, 635 nm fluorescence, higher = more signal.
Sequence of Pro-neuregulin-1, membrane-bound isoform (Homo sapiens) (Q02297 whole entry, looked up, the tested form may be a part, canonical isoform): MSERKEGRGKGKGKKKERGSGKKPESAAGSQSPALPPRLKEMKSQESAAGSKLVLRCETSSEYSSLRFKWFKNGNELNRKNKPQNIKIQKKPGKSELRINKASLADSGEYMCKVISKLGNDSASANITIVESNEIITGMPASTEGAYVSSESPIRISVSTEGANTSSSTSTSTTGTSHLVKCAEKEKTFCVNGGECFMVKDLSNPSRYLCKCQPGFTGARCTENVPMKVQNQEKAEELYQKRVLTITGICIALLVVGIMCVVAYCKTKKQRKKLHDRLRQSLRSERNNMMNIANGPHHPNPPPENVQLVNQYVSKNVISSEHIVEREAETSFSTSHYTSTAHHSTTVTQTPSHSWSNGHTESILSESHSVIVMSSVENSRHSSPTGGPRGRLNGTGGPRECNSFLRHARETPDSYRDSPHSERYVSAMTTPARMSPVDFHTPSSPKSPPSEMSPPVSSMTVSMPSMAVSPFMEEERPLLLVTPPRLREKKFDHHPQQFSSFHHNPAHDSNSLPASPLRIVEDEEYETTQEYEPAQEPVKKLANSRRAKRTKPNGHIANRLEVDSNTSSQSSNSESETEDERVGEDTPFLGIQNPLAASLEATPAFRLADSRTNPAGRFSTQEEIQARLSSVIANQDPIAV
In assay [7] the test system is Neuregulin-1 EGF-like domain. The experiment in a line: binders of neuregulin-1 EGF-like domain, primary screen, biochemical, small-molecule microarray, 635 nm fluorescence (AID 1081).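 Further: binding of the protein to compounds printed on small-molecule microarray slides.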 Conditions: small-molecule microarray binding, higher = more signal.
Assay [8] can be described thus: FRG1 promoter luciferase signal modulators, primary screen, FRG1 inhibition for FSHD, cell-based, C2C12 myotubes, firefly/Renilla luciferase, luminescence (AID 1084). Conditions: higher = more signal, called active from +8 up or from −8 down.
The nature of assay [9]: binders of probe aFST on microarray, primary screen, stem cell growth factor project, biochemical, small-molecule microarray, fluorescence 635/667 (AID 1086).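 Further: score merges 667 nm fluorescence with signal-to-noise of each printed compound spot.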 Conditions: higher = more signal.
Assay [10] is described as follows: binders of probe aHhip on microarray, primary screen, stem cell growth factor project, biochemical, small-molecule microarray, fluorescence 635/667 (AID 1087).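 Further: score merges spot fluorescence at 667nm with spot signal to noise ratio.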 Conditions: higher = more signal.
Assay [11] deals with PRMT1 (protein arginine N-methyltransferase 1). Nature of the assay: PRMT1 binders on small-molecule microarrays, primary screen, biochemical, small-molecule microarray, 635 nm fluorescence (AID 1088).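 Further: binding of Prmt1 protein to compounds spotted on small-molecule microarray slides.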 To be noted: small-molecule microarray binding, higher = more signal.
A short description of assay [12]: yeast growth modulation, basal conditions, primary screen, YJM789 clinical isolate, OD600, 24 h (AID 1089).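 Further: growth of clinical yeast isolate S. cerevisiae YJM 789 seeded 1000 cells per well; test concentration not given here.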 Conditions: S. cerevisiae YJM789 growth, higher = more signal, called active from +8 up or from −8 down.
Assay [13] is described as follows: fission yeast growth modulation, primary screen, strain 972, OD600, 24 h, no modulator (AID 1090).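 Further: basal condition with compound alone and no growth modifier present; test concentration not given here.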 To be noted: S. pombe 972 growth, higher = more signal, called active from +8 up or from −8 down.
Assay [14] in a line: S. cerevisiae growth modulation with rapamycin, primary screen, strain BY4716, OD600, 96 h (AID 1091). Further: test concentration not given here. To be noted: higher = more signal, called active from +8 up or from −8 down.
The target in assay [15] is Torsin-1A-interacting protein 2 (Homo sapiens) (UniProt Q8NFQ8). Nature of the assay: LULL1 binders on small-molecule microarray, primary screen, cell lysate, human LULL1 lysate, 635/667 nm fluorescence (AID 1092).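 Further: probe is lysate of COS7 cells overexpressing human LULL1; score merges per-feature 667 nm fluorescence with signal-to-noise.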 Conditions: hLULL1 lysate binding, 635 nm fluorescence, higher = more signal.
Sequence of Torsin-1A-interacting protein 2 (Homo sapiens) (Q8NFQ8 whole entry, looked up): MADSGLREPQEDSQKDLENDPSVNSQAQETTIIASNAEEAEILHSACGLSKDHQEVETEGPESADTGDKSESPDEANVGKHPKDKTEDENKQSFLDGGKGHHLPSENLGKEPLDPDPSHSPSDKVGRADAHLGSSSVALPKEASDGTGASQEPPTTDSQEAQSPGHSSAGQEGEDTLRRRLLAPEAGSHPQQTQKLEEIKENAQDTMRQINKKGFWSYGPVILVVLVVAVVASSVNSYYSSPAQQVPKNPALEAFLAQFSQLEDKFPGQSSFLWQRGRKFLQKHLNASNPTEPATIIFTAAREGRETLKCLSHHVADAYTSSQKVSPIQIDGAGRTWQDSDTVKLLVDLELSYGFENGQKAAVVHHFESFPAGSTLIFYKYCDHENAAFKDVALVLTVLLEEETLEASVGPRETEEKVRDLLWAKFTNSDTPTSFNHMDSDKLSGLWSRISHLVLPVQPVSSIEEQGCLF
Assay [16] is described as follows: E. coli growth modulation, two-sided OD650, primary screen, E. coli filamentation project, strain DRC41, 24 h (AID 1093).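 Further: MC1000 strain lacking acrAB efflux and sulA so SOS filamentation is blocked; test concentration not given here.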 To be noted: OD650, 24 h, higher = more signal, called active from +8 up or from −8 down.
The nature of assay [17]: small-molecule microarray binders of probe aLefty2, primary screen, biochemical, biotinylated probe, 635/667 nm fluorescence (AID 1094).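 Further: score merges spot fluorescence near 667 nm with spot signal-to-noise ratio.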 To be noted: higher = more signal.
For assay [18], the system named is Noggin (protein binding on small-molecule microarray). Nature of the assay: Noggin binders on small-molecule microarray, primary screen, biochemical, 635/667 nm fluorescence (AID 1095).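 Further: score merges 667 nm feature fluorescence with signal to noise over triplicate slides.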 Conditions: 635 nm fluorescence, higher = more signal.
Assay [19] addresses Neurogenic locus notch homolog protein 3 (Homo sapiens) (UniProt Q9UM47). Nature of the assay: NOTCH3 binders on small-molecule microarray, primary screen, biochemical, 635/667 nm fluorescence (AID 1096). To be noted: NOTCH3 binding, 635 nm fluorescence, higher = more signal.
Assay [20] in a line: small-molecule microarray binders of probe aEGFR, primary screen, biochemical, biotinylated probe, 635/667 nm fluorescence (AID 1097).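 Further: probe is a biotinylated anti-EGFR antibody binding compounds printed on slides; score combines fluorescence near 667 nm and signal to noise of each spot.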 To be noted: higher = more signal.

Structures are written as SMILES. Calls of active or inactive are those of the source.

Sequence of Neurogenic locus notch homolog protein 3 (Homo sapiens) (Q9UM47 whole entry, looked up): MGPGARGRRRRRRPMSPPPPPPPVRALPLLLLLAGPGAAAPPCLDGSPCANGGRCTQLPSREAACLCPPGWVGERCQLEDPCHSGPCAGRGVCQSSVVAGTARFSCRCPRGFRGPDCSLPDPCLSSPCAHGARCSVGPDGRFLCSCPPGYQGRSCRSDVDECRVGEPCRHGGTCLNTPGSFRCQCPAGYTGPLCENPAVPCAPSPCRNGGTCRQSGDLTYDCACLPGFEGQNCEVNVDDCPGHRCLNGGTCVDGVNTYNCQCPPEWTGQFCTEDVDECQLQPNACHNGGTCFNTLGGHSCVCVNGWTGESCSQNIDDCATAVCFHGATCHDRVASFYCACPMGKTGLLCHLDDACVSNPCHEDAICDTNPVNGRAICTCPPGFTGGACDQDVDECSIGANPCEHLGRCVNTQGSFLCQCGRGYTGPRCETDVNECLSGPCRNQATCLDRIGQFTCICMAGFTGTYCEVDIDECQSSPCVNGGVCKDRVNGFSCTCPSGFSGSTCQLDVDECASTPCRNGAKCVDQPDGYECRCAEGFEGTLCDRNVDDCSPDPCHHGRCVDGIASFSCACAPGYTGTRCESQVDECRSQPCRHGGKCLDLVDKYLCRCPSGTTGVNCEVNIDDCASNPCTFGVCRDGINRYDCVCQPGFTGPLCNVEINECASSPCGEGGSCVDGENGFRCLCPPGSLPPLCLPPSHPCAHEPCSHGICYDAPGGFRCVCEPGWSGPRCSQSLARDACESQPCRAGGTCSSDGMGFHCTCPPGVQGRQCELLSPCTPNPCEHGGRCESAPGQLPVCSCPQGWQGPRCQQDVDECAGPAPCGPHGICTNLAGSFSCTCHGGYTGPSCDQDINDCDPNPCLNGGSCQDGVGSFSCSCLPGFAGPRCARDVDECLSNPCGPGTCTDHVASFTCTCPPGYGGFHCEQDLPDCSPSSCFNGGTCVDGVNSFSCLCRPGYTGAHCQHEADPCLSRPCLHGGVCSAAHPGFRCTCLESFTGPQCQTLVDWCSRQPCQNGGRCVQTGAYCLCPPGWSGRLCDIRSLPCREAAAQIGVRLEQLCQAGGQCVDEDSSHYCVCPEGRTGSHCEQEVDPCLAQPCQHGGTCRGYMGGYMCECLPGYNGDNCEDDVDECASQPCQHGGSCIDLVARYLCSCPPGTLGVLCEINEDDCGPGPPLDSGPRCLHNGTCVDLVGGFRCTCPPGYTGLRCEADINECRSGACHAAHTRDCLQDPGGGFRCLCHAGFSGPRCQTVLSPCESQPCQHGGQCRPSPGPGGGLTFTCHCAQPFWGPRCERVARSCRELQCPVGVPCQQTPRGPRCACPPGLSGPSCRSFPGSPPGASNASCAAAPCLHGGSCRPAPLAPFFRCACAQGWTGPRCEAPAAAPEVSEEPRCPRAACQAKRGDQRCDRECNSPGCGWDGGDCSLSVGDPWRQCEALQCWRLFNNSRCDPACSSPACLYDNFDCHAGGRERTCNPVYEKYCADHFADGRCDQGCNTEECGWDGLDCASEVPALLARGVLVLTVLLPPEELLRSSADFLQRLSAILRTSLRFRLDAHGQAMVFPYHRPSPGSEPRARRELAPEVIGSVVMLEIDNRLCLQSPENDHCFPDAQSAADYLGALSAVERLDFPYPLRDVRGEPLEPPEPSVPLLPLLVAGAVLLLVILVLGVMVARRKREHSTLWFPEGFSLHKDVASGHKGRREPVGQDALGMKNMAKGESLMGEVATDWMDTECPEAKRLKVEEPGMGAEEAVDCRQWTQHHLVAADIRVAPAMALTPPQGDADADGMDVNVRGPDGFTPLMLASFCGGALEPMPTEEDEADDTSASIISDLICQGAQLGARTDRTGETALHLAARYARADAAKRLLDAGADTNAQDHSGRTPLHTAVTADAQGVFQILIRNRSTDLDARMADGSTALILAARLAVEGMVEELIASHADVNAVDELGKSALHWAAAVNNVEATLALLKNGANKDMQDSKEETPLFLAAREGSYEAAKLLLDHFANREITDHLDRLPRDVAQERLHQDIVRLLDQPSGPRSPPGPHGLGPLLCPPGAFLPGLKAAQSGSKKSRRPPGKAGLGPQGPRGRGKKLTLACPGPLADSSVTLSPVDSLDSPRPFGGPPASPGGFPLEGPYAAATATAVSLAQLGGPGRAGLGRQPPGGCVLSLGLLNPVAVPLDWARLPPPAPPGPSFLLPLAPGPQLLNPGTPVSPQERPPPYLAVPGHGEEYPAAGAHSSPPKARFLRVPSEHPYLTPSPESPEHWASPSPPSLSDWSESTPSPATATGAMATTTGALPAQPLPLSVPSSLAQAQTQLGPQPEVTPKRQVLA

As to `CCCC[C@H]1OB(O)C[C@H]2C1=C(COc1ccccc1)C[C@H]1C(=O)C=CC(=O)[C@H]12`, the composite z-score was -0.315 in assay [1]; 0.351 in [2]; -0.0503 in assay [3]; 0.603 in assay [4]; 0.489 in assay [5]; 0.169 in assay [6]. Further, the composite z-score was 0.19 in assay [7]; 0.23 in [9]; 0.316 in assay [10]; 1.07 in [11]; 0.258 in assay [15]; -0.377 in [17]. Also, the composite z-score in assay [18] is 0.592; in assay [19], 1.03; in [20], -0.0007. In addition, the z-score was -1.1 (inactive) in assay [8]; 0.426 (inactive) in assay [12]; -3.31 (inactive) in assay [13]; -0.241 (inactive) in assay [14]; 1.78 (inactive) in [16].
Turning to `CC(C)NC(=O)[C@@H]1c2ccccc2C(=O)N(Cc2ccccc2C(F)(F)F)[C@H]1c1ccc(CO)cc1`, the composite z-score in assay [1] is -0.804; in assay [2], 0.313; in assay [3] it was 0.0553; in assay [4], -0.0635; in assay [5], -0.409; in assay [6] it was -0.774. Moreover, the composite z-score in [7] was 0.837; in assay [9] it was 0.618; in [10], -0.668; in assay [11], -0.123; in [15], 2.36; in assay [17], -0.241. In addition, the composite z-score is -0.238 in [18], 0.0828 in [19] and 0.668 in [20]. In addition, the z-score in assay [8] was -1.26 (inactive); in [12], -0.202 (inactive); in assay [13], 0.163 (inactive); in assay [14] it was -1.04 (inactive); in [16] it was -0.327 (inactive).
`CC1CC/C=C\[C@H]2OC34C=CCN(C(C)(C)C)C(=O)[C@H]3N(CCCO)C(=O)[C@@H]4C2C(=O)O1` (stereo not given in full): the composite z-score in assay [1] was 0.142; in [2], -0.0052; in [3], -0.0063; in [4], 0.716; in assay [5], -0.858; in assay [6], 0.647. For the same compound, the composite z-score in assay [7] is 1.28; in [9] it was 0.182; in assay [10], -0.169; in assay [11], -0.672; in [15], 1.86; in [17], -0.214. In addition, the composite z-score in assay [18] was -0.556; in assay [19], -0.281; in assay [20], -0.249. The z-score in [8] was -0.281 (inactive); in assay [12], 0.884 (inactive); in [13], 0.743 (inactive); in [14], 1.14 (inactive); in assay [16], 0.545 (inactive).
Consider `C[N+](C)(C)CCCCNC(=O)[C@H]1C[C@H]2C(=O)N[C@@H](Cc3ccccc3)C(=O)N2[C@H]1c1cccc(OCCO)c1`, for which the composite z-score in assay [1] was -0.397; in [2] it was 1.29; in assay [3], -0.0375; in [4], 1.21; in assay [5] it was 0.641; in assay [6], 1.06. The composite z-score in assay [7] was found to be 1.36; in assay [9], 0.435; in assay [10], 0.0373; in [11], 0.982; in assay [15], 1.99; in assay [17] it was 0.0899. In addition, the results for the composite z-score in assay [18], in assay [19] and in assay [20] were 1.88, 1.02 and 0.256, respectively. Moreover, the z-score in [8] was 2.28 (inactive); in assay [12], -0.0304 (inactive); in assay [13], 0.351 (inactive); in [14] it was -1.82 (inactive); in assay [16], 0.0648 (inactive).
For the compound `COC(=O)C1(Cc2ccccc2)C=C2C(=C(C)C(=O)C2C)CN1` (stereo not given), the composite z-score was 0.601 in [1]; 0.158 in [2]; -0.0032 in [3]; 0.137 in assay [4]; 1.01 in assay [5]; 0.643 in assay [6]. The composite z-score in [7] is 0.635; in assay [9], 0.66; in assay [10] it was -0.199; in [11], -0.467; in [15], 2.04; in assay [17] it was 0.732. Also, the composite z-score is -0.233 in assay [18], -0.016 in assay [19] and -0.0146 in assay [20]. Besides, the z-score in assay [8] is 0.0369 (inactive); in [12], -1.06 (inactive); in assay [13], 0.163 (inactive); in assay [14] it was -0.0472 (inactive); in assay [16], -0.366 (inactive).
